Only some compounds are listed: those with a hit (about 7.5% of all), similar ones and a draw of the others.
FLuc counter – inhibits or activates purified firefly luciferase, miR-21 counter-screen | 360,000 tested, 6.9% active | Potency, µM (highest dose often 57.5 µM), for inactives: at the top dose activity change, negative = inhibition, hits mostly inhibitors | P08659 | purified FLuc, Km substrates, luminescence inhibition | AID 588342;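 also: plate controls were vehicle for no effect and reference inhibitor for full effect; nearly all actives have a fitted effect of over 55% in size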
Target sequence (P08659 whole entry, looked up): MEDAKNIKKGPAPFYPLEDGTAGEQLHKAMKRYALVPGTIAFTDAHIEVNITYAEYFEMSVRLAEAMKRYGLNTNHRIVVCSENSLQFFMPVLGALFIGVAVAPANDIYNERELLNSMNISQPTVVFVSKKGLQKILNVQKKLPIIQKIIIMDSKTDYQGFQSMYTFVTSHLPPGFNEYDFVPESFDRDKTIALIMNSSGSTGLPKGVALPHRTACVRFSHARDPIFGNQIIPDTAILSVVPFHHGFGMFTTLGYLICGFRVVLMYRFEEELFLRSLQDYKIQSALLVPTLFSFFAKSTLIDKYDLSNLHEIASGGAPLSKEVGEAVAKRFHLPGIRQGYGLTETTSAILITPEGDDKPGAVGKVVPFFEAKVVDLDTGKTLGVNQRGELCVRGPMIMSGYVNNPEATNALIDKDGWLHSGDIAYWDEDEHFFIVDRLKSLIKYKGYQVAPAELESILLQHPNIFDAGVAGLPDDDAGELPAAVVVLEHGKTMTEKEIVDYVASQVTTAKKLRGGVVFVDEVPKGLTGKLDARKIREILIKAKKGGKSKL
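Biochemical qHTS of compounds, final roughly 60 µM downward over six points, against 10 nM purified firefly luciferase using Km concentrations of substrates (10 uM D-luciferin, 10 uM ATP) in Tris acetate pH 7.5 buffer; luminescence output.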
ELG1 genotox – genotoxicity induction in ELG1-luciferase HEK293T cells; 330,000 tested, 1.3% active; HEK293T ELG1-luciferase reporter, luminescence, 16 h; Potency, µM (highest dose often 46 µM), for the others: at the top dose activity change, positive = activation, hits mostly activators; also: % of control where 0% means no effect; nearly all actives have a fitted effect of over 60% in size
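Reporter readout depends on ELG1 protein level, which increases with genetic stress. After 16 hr compound exposure at 37 °C, luciferase activity was quantified using ONE-Glo.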
SMN2 splice up – enhancers of SMN2 splice variant expression | HEK293 SMN2-luciferase splicing reporter, luminescence, 30-36 h | Potency, µM (top dose mostly 46.1 µM), for inactives: top-dose activity change, positive = activation, actives largely listed as activators | AID 1458 | 210,000 tested, 2.8% active; also: % of control where 0% means no effect; nearly all actives have a fitted effect of over 55% in size
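HEK293 cells carry an SMN2 minigene-luciferase reporter in which exon 7 inclusion puts luciferase in frame. Cells were seeded at 2000 cells/well, attached for 10-12 hours, then exposed to compounds for 30-36 hours at 37C before ONE-Glo luminescence.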
Rab9 promoter act – activates the Rab9 promoter | Huh7 Rab9 promoter-luciferase reporter, luminescence, 24 h | 320,000 tested, 2.8% active | Potency, µM (doses to about 9.22 µM), inactives show at the top dose activation, negative = inhibition, most hits filed as activators | AID 485297; also: % of control where 0% means no effect; nearly all actives have a fitted effect of over 60% in size
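Huh7 reporter line, Rab9 promoter upstream of luciferase. Compound exposure 24 h at 37 °C in reduced-serum medium with 10% FBS. Read-out: luminescence.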
KinaseGlo FLuc – blocks Kinase-Glo luciferase, a counter-screen artifact; Kinase-Glo luciferase, ATP luminescence, 8 min; Potency, µM (series often up to 38.3 µM), without a hit: at the top dose activity change, negative = inhibition, actives largely listed as inhibitors; 200,000 tested, 0.28% active; AID 1379; also: % is scaled to controls: 0 for no effect and ±100 for the full control effect; nearly all actives have a fitted effect of over 60% in size
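Compound is pinned into ATP-containing buffer (10 uM ATP, imidazole pH 7.2, 7 mM MgCl2). Kinase-Glo luciferase reagent is then added. Light output is recorded following an 8-min room-temperature incubation.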
NPC1 prom act – NPC1 promoter activation | 320,000 tested, 2.4% active | Huh7 NPC1 promoter luciferase reporter, 24 h | AID 485313 | Potency, µM (highest dose often 9.22 µM), inactives show top-dose activation, usual class: activators; also: % of control where 0% means no effect; nearly all actives have a fitted effect of over 60% in size
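Luminescence from an NPC1 promoter-driven luciferase reporter in stably transfected Huh7 cells was measured after 24 h compound treatment at 37 °C, followed by 10 min ambient incubation with luciferase detection reagent.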
* = called active by the depositor; ? = inconclusive; . = no result shown; ! = not confirmed by another sample; [ ] = dose if it differs, or a comment. Calls follow the shape of the dose curve; as a rule, active = well fitted curve in the direction sought with a large enough effect; inconclusive = small, poorly fitted or top-dose-only effect, or another doubt; inactive = no such curve, though single readings can be large; an effect the other way counts as inactive or inconclusive. Potency is read from the fitted curve at half-maximal effect.

SMILES	FLuc counter	ELG1 genotox	SMN2 splice up	Rab9 promoter act	KinaseGlo FLuc	NPC1 prom act
COCCCNC(=O)/C=C/c1ccc(Cl)cc1	?	12%	7%	18%	-5%	17%
COc1cccc(C(=O)/C=C/Nc2ccc(NC(C)=O)cc2)c1	9.5µM*	?	13µM*	4µM*	-12%	?
CCOc1ccccc1NC(=O)CSc1nc2ccccc2c2nc(CCn3cncc3C)nn12	-4%	.	.	.	.	.
CCOc1ccccc1NC(=O)c1nnn(-c2ccc3c(c2)OCCO3)c1N	17µM*	-2%	.	?	.	-4%
Cc1ccc(S(=O)(=O)NN=Cc2ccc(N3CCOCC3)cc2)cc1[N+](=O)[O-]	.	1%	.	.	.	.
Cc1ccc(C(=O)CNc2ccc(C)c(Cl)c2)cc1	?	?	2%	10%	-2%	13%
CC(=O)c1ccc(NC(=O)CSc2nccn2C2CCCC2)cc1	-12%	.	.	.	.	.
CCOc1ccccc1-c1nc(Cn2c(=O)cc(C)c3c(C)nn(-c4ccccc4)c32)c(C)o1	3%	.	.	.	.	.
COc1ccc2cnn(CCOc3ccccc3)c(=O)c2c1OC	4.8µM*	?	11µM*	0.56µM*	-9%	0.79µM*
CC1CCN(C(=O)CSCc2ccc(Cl)cc2)CC1	19µM*	15µM*	?	3.2µM*	-3%	?
O=C(NCCc1ccc(F)cc1)C(=O)NCC(c1cccs1)S(=O)(=O)c1ccccc1 (configuration not stated)	-2%	.	.	.	.	.
COc1ccc(OC)c(C2CC(=O)c3c([nH]c(C(=O)OC4CCC(C)CC4)c3C)C2)c1 (configuration not stated)	-1%	.	2%	.	.	.
O=C(CN1C(=O)CC(c2ccccc2)Sc2ccccc21)Nc1cccc(Cl)c1 (configuration not stated)	-12%	.	1%	.	.	.
CC(C)Oc1ccc(CNC(=O)C2CCCCN2S(=O)(=O)c2ccc(F)cc2)cc1 (configuration not stated)	2%	.	.	.	.	.
O=C(Nc1ccccc1)c1cc2c(-c3ccccc3)nn(-c3ccccc3)c2s1	0%	.	2%	.	.	.
O=C(N/N=C1\CCCc2ccccc21)c1cccc(Br)c1	?	4%	?	15%	-1%	20%
CSc1ncc(Cl)c(C(=O)Nc2ccc(S(=O)(=O)Nc3nccc(C)n3)cc2)n1	11µM*!	6.5µM*	14%	1.4µM*	.	1.8µM*
CC1CCN(C(=O)c2ccc3c(c2)OCCO3)CC1	?	?	?	25%	-2%	26%
Cc1ccc(-c2csc(NC(=O)c3ccno3)n2)cc1	21µM*	?	-20%	28%	4%	25%
CCC1=C(c2ccc(C)cc2)S(=O)(=O)N=C1N1CCC(C(=O)Nc2ccccc2F)CC1	-9%	.	.	.	.	.
O=c1cc(-c2ccc(O)cc2)oc2c1ccc1ccccc12	-12%	?	.	11%	.	4%
CCOC(=O)CSc1nc2cc(OC)ccc2cc1C#N	?	0.82µM*	11µM*	1.3µM*	1%	0.79µM*
O=C(NCc1ccc(F)cc1)c1cc(-c2ccc(Cl)cc2)n[nH]1	-8%	.	.	.	.	.
COc1ccc(/C=c2\s/c(=C/C(=O)c3ccc(C)cc3)[nH]c2=O)cc1OC	11µM*	-4%	-13%	3%	0%	-1%
COc1ccc(SC[C@H](Cc2ccccc2)N2CC[C@@H](NC(=O)OCc3ccccc3)CCC2=O)cc1	4%	-7%	.	-1%	.	-3%
Cc1ccc2c(C)c(C(=O)N3CCN(Cc4ccc5c(c4)OCO5)CC3)oc2c1C	24µM*	17%	.	?	.	?
Oc1ccc(-c2nc3ccccn3c2Nc2ccc3c(c2)OCCO3)cc1	19µM*	.	41%	.	.	.
O=C1c2ccccc2C(=O)C1c1ccc(Br)cc1	6µM*	?	.	10%[1.84 µM]	.	?
Cc1ccc(/C=N/c2sc3c(c2C#N)CCC3)s1	0.67µM*	?	7.1µM*	?	-13%	?
C=CCNC(=O)c1onc(CSc2cc(C)ccc2C)c1C(=O)O	-12%	-4%	32µM*	-3%	-1%	-4%
